Data reported in PubChem BioAssay AID1053118 (Broad Institute, 2014).
Results with a measured potency or affinity are listed apart. The source made the active and inactive calls.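 How the source made its calls: active means fitted half-maximal concentration for ATP signal loss at most twice the top valid dose; inconclusive means flat curve between -70 and -30%, or an invalid fit; inactive means flat within ±30%, wrong direction, or potency past limit.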

assay: HepG2 cell cytotoxicity, dose response, cytotoxicity control, cherry-picks, set 5 (AID 1053118); conditions: HepG2 viability, ATP luminescence, 72 h; series mostly up to 26 µM; activity change, negative = cytotoxicity: at the top concentration;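 further: 0% = neutral control wells and -100% = mitoxantrone positive control wells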

Structure (SMILES) | activity change, negative = cytotoxicity
O=C(CC1Nc2ccccc2NC1=O)Nc1ccc2c(c1)OCO2 (stereo unspecified) | 1.78% (inactive)
C[C@H](CO)N1C[C@H](C)[C@@H](CN(C)C(=O)c2cccc(F)c2)Oc2ncc(-c3ccccc3)cc2C1=O | -14.7% (inactive)
C[C@H](CO)N1C[C@H](C)[C@H](CN(C)C)Oc2cc(C#C[C@@H](C)O)ccc2S1(=O)=O | -0.041% (inactive)
O=C(Nc1nc(-c2ccncc2)cs1)C1COc2ccccc2O1 (stereo unspecified) | 9.19% (inactive)
COc1ccc(Cl)cc1NC(=O)CSc1nc(Nc2ccccc2)nc(N2CCOCC2)n1 | 13.1% (inactive)
CCOC(=O)C1=C(C)Nc2nc3ccccc3n2C1c1ccncc1 (stereo unspecified) | -13% (inactive)
CC(C)Cc1nnc(NC(=O)CSc2nc(N)cc(=O)[nH]2)s1 | -7.72% (inactive)
O=C(c1cccnc1)N1C[C@H]2[C@@H](c3ccccc31)[C@H](CO)N2CC1CCCC1 | -10.3% [at 23.5 µM] (inactive)
C[C@@H]1CN([C@H](C)CO)C(=O)c2cc(NC(=O)C3CCCCC3)ccc2O[C@@H]1CN(C)Cc1ccc(-c2ccccc2)cc1 | -9.23% (inactive)
COC(=O)c1cn(CC(=O)NCc2ccco2)c2ccccc12 | -1.99% (inactive)
COCC(=O)Nc1ccc2c(c1)C(=O)N(C)[C@H]1CC[C@H](CC(=O)NCc3ccccc3Cl)O[C@H]1CO2 | -9.22% (inactive)
O=C(Nc1ccccc1F)N1C[C@@H]2[C@H](c3ccccc31)[C@H](CO)N2C(=O)C1CC1 | -13.3% [at 23.5 µM] (inactive)
N#Cc1ccc(-c2ccc3c(c2)[C@@H]2[C@@H](CCN2S(=O)(=O)c2ccccc2F)[C@H](CO)N3)cc1 | 1.1% (inactive)
C=CCC[C@H](Cc1ccc(F)cc1)C(=O)OC[C@H](Cc1c[nH]c2ccccc12)NC(=O)[C@@H](CC=C)CC(=O)N[C@@H](CO)Cc1ccccc1 | -19.8% (inactive)
C[C@H]1CN([C@@H](C)CO)C(=O)c2cccc(NC(=O)Nc3ccc(C(F)(F)F)cc3)c2O[C@H]1CN(C)C(=O)Nc1cccc2ccccc12 | -14.3% [at 23.5 µM] (inactive)
c1ccc2[nH]c(SCc3cn4cccnc4n3)nc2c1 | 35.2% (inactive)
CC(NC(=O)CSc1ccc(S(=O)(=O)N2CCOCC2)cn1)c1ccc(Cl)cc1Cl (stereo unspecified) | 13.9% (inactive)
NC(=O)C1=C[C@H](c2coc3ccccc3c2=O)C[C@H](OCCCCO)O1 | -5.67% (inactive)

Structure (SMILES) | activity change, negative = cytotoxicity
COc1ccc(-c2csc(CCn3nc(C)cc3C)n2)cc1OC | -11.4% (inactive)
C[C@@H]1CN([C@@H](C)CO)C(=O)c2cc(-c3ccccc3)cnc2O[C@H]1CN(C)C(=O)c1cccc(F)c1 | -6.33% (inactive)
Cc1ccc(C(O)c2ncc(-c3cccc4ccccc34)[nH]2)cc1F (stereo unspecified) | -16% (inactive)
C[C@H](O)C#Cc1ccc2c(c1)O[C@@H](CN(C)C)[C@H](C)CN([C@H](C)CO)S2(=O)=O | -10.7% (inactive)
COC(=O)c1c(NC(=O)CN2CCN(c3ccccc3Cl)CC2)sc(C)c1C | -8.69% (inactive)
Cc1ccc(O)c(-c2cc(-c3cccc(Br)c3)n[nH]2)c1 | 2.04% (inactive)
COC(=O)C[C@@H]1CC[C@H]2[C@@H](COc3ccc(NC(=O)Cc4cccs4)cc3C(=O)N2C)O1 | -10.2% [at 23.5 µM] (inactive)
COc1cccc(-c2ccc3c(c2)[C@@H]2[C@@H](CCN2S(=O)(=O)c2cccc(OC)c2)[C@H](CO)N3)c1 | -18.7% (inactive)
C[C@@H]1CN([C@@H](C)CO)C(=O)c2cc(-c3ccncc3)cnc2O[C@@H]1CN(C)C(=O)Cc1cccnc1 | -2.12% (inactive)
Cc1c(NC(=O)c2ccc3nsnc3c2)cccc1[N+](=O)[O-] | 8.97% (inactive)
C[C@@H]1CN([C@H](C)CO)C(=O)c2cc(-c3ccccc3)cnc2O[C@@H]1CN(C)Cc1ccccc1 | -13% (inactive)
C[C@@H]1CN([C@@H](C)CO)C(=O)c2cc(NC(=O)C3CCCCC3)ccc2O[C@@H]1CN(C)Cc1ccc(-c2ccccc2)cc1 | -15.3% (inactive)
COc1ccccc1CC(=O)OC(C)C(=O)Nc1ccc(S(=O)(=O)N2CCCCC2)cc1 (stereo unspecified) | -7.23% (inactive)
CO[C@H]1CN(C)C(=O)c2cc(NC(=O)Nc3cc(Cl)cc(Cl)c3)ccc2OC[C@@H](C)NC[C@@H]1C | -10.7% (inactive)
COc1ccc(CCNC(=O)C2CCN(Cc3nc(-c4ccccc4F)oc3C)CC2)cc1OC | 11.5% (inactive)
COc1cccc(CNC(=O)CCc2nnc3ccc(NCCCN4CCCC4=O)nn23)c1 | -20.6% (inactive)
O=C(c1cccnc1)N1C[C@H]2[C@@H](c3ccccc31)[C@@H](CO)N2CC1CCCC1 | -16.1% (inactive)
Cc1ccc(S(=O)(=O)N2CC[C@@H]3[C@@H](CO)Nc4ccc(-c5cccc(C(=O)N(C)C)c5)cc4[C@@H]32)cc1 | 54.7% (inactive)
